Key:
Assay in all cases: DAPPL (digital affinity profiling via proximity ligation, sequencing); 10 mM Tris-HCl pH 7.5, 50 mM NaCl, 1 mM DTT, 4% glycerol, room temperature, 30 min; GST-TFs on glutathione beads, 16-mer random dsDNA library, 0.1% formaldehyde crosslink after washing; high values mean tight binding
Details in all cases: protein: recombinant; tags: N-terminal GST; dsDNA, one strand shown
ELK1 = molecular target: T1, ELK1 (Homo sapiens, UniProt P19419 1-428)
T1 sequence: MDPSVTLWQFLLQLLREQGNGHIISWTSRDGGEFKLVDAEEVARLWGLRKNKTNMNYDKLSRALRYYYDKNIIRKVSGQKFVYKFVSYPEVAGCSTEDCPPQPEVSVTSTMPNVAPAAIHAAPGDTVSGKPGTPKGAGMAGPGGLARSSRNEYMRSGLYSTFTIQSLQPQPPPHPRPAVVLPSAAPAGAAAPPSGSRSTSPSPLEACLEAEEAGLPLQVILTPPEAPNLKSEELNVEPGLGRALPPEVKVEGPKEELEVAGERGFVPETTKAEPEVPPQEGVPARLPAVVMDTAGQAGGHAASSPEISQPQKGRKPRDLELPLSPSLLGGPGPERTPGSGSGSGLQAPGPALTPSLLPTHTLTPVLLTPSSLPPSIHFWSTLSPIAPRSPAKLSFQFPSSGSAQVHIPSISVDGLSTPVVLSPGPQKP
Procedure, shortened: (§1)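 A tag-only sample was pooled with DNA-barcoded human transcription factors that had been expressed in yeast as GST fusions and captured on glutathione beads. The pools were incubated for 30 min at room temperature with 200 nmole of a random double-stranded 16-mer DNA library in Tris/NaCl/DTT/glycerol buffer, then washed, crosslinked with 0.1% formaldehyde, proximity-ligated (BsaI/T4 ligase, 1 h, 37 °C), PCR-amplified and sequenced on an Illumina NextSeq500. Binding signal is each hexamer's read frequency for a factor divided by its frequency for the tag-only sample.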

SPI1 = SPI1 (Homo sapiens, UniProt P17947 1-270)
Procedure, shortened: as §1

ELK3 = molecular target: T2, ELK3 (Homo sapiens, UniProt P41970 1-407)
T2 sequence: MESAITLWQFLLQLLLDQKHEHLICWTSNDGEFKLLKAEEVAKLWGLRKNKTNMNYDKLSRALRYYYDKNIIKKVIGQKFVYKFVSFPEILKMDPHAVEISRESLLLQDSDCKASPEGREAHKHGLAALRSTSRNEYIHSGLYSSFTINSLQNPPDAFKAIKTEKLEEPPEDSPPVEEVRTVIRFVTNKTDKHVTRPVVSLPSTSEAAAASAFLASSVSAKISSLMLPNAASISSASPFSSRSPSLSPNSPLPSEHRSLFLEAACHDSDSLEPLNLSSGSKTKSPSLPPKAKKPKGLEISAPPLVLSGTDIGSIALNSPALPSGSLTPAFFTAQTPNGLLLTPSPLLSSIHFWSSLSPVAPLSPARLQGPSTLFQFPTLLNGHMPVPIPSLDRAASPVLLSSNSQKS
Procedure, shortened: as §1

SPIC = molecular target: T3, SPIC (Homo sapiens, UniProt Q8N5J4 1-248)
T3 sequence: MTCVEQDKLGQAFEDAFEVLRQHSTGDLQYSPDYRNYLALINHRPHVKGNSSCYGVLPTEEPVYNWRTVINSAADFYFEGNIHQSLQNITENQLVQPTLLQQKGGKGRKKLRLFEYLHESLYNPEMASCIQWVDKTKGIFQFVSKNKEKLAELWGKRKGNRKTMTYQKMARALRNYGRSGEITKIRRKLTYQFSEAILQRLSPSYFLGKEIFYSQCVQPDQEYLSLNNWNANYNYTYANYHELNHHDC
Procedure, shortened: as §1

ELF4 = ELF4 (Homo sapiens, UniProt Q99607 1-663)
Chain of ELF4 (Q99607 whole entry): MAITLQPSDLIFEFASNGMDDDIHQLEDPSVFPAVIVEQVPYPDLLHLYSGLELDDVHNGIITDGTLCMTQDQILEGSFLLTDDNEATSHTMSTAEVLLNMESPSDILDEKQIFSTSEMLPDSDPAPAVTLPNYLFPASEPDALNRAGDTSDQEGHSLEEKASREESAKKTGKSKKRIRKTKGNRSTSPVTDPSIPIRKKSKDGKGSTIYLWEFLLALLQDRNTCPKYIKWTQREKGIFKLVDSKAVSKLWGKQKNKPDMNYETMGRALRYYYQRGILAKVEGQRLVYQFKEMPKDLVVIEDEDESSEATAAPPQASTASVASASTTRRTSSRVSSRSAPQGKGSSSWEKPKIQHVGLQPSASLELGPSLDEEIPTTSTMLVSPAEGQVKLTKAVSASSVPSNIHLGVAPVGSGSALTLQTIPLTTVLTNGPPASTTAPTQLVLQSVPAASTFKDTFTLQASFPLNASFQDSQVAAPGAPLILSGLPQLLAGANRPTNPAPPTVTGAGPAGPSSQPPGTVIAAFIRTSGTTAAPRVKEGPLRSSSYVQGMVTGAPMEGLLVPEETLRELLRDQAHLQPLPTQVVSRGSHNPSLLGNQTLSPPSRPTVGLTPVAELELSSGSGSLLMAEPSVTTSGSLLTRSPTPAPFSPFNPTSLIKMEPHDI
Procedure, shortened: as §1

ELF3 = molecular target: T4, ELF3 (Homo sapiens, UniProt P78545 1-371)
T4 sequence: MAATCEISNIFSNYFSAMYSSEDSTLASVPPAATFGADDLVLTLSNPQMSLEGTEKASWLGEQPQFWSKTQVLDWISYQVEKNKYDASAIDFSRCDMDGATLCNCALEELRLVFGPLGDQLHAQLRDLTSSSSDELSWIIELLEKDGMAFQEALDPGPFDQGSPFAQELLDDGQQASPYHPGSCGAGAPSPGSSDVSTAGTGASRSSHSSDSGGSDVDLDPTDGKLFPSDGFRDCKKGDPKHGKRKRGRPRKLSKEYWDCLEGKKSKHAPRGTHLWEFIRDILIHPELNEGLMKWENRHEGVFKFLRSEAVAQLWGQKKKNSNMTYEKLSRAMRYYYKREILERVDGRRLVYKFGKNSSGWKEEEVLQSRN
Procedure, shortened: as §1

GABPA = molecular target: T5, GABPA (Homo sapiens, UniProt Q06546 1-454)
T5 sequence: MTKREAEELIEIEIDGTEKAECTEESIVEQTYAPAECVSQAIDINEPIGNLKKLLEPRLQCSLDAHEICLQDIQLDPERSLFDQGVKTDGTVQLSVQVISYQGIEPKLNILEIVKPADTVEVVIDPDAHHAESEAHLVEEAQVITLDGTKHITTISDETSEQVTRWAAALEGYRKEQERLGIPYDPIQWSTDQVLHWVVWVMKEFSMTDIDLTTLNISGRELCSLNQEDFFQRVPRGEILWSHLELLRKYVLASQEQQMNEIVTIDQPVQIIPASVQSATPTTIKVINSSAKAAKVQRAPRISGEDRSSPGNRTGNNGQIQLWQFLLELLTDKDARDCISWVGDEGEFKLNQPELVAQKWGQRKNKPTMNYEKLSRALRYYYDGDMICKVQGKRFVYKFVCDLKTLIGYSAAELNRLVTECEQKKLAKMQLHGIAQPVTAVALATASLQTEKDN
Procedure, shortened: as §1

ELF1 = ELF1 (Homo sapiens, UniProt P32519 1-619)
Chain of ELF1 (P32519 whole entry): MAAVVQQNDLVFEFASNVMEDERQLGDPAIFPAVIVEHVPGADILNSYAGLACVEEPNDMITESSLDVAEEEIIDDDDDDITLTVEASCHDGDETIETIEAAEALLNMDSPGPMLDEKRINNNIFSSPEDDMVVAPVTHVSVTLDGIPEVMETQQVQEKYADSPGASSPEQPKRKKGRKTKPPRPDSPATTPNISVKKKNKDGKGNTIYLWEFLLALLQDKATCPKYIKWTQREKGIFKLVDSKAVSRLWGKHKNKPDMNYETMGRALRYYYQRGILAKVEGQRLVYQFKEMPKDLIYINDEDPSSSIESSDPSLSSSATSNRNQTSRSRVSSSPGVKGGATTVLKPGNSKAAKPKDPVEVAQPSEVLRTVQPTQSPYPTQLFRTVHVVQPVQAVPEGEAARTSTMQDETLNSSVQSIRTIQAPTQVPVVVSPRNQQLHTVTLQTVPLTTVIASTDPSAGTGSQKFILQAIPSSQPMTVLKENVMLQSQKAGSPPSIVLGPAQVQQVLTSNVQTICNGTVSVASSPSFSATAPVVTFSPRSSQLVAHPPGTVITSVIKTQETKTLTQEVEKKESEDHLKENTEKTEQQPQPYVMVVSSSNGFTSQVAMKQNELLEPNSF
Procedure, shortened: as §1

SPIB = SPIB (Homo sapiens, UniProt Q01892 1-262)
Chain of SPIB (Q01892 whole entry): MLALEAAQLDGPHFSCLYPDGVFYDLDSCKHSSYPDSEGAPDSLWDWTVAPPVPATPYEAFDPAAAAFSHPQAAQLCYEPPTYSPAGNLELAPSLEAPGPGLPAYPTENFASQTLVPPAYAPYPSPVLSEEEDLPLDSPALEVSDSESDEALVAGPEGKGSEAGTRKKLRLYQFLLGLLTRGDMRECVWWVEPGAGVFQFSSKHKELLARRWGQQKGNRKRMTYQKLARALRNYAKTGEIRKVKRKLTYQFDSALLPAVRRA
Procedure, shortened: as §1

ELK4 = molecular target: T6, ELK4 (Homo sapiens, UniProt P28324-2 1-405)
T6 sequence: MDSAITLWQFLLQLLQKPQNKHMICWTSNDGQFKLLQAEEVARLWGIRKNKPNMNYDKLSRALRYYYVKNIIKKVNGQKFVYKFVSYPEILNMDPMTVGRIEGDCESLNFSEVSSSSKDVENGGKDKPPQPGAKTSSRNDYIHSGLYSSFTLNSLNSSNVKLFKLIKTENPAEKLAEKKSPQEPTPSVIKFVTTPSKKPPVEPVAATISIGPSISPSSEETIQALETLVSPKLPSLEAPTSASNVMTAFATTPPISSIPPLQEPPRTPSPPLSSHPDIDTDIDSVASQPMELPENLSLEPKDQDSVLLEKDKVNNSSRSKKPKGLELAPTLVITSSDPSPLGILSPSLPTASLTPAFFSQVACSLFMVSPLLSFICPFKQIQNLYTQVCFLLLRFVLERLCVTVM
Procedure, shortened: as §1

ERF = molecular target: T7, ERF (Homo sapiens, UniProt P50548 1-548)
T7 sequence: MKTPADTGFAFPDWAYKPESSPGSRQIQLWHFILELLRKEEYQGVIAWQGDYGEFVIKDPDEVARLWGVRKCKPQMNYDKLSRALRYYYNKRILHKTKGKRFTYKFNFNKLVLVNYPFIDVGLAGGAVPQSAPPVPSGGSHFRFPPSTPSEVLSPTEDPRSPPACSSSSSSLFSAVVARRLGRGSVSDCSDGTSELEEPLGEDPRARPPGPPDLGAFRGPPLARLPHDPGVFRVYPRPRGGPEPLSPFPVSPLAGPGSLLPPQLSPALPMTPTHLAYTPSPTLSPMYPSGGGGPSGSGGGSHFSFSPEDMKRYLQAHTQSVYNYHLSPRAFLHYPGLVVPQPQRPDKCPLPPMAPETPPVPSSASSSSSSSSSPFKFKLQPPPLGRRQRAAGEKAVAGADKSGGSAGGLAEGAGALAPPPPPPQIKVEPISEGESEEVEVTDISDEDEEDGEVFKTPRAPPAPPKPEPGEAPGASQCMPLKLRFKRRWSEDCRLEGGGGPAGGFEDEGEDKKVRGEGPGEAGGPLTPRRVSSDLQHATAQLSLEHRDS
Procedure, shortened: as §1

ETV3L = molecular target: T8, ETV3L (Homo sapiens, UniProt Q6ZN32 1-361)
T8 sequence: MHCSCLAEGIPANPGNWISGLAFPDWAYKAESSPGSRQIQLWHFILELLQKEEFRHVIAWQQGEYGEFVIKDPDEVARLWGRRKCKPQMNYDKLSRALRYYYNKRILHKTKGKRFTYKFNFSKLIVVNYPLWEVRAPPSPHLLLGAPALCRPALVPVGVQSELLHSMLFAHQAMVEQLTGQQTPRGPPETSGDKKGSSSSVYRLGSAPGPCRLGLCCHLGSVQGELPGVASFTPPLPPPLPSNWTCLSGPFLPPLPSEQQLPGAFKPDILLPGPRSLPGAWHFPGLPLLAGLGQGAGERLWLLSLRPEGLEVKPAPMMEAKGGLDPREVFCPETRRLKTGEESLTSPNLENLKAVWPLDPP
Procedure, shortened: as §1

ETS2 = molecular target: T9, ETS2 (Homo sapiens, UniProt P15036 1-469)
T9 sequence: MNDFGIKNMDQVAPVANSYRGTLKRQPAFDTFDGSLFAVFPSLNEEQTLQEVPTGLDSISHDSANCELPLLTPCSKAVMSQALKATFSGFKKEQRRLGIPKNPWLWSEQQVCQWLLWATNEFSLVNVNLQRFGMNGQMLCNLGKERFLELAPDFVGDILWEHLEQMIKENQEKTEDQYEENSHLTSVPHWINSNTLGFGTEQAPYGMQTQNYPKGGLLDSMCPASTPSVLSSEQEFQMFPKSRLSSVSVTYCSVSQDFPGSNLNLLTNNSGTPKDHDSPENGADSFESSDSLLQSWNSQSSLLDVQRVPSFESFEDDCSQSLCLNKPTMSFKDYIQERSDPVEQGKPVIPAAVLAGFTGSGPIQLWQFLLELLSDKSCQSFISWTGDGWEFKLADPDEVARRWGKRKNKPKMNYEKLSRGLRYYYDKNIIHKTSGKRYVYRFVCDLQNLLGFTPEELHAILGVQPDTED
Procedure, shortened: as §1

SPDEF = molecular target: T10, SPDEF (Homo sapiens, UniProt O95238 1-335)
T10 sequence: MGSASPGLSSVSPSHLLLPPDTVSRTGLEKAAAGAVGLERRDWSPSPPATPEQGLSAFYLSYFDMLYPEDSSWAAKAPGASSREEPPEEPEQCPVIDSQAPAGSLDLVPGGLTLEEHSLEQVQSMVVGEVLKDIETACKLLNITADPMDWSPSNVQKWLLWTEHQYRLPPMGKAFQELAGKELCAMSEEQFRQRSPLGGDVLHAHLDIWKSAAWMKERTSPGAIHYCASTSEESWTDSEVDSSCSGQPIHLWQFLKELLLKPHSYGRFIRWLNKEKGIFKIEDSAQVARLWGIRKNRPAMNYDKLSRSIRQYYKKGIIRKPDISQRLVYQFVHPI
Procedure, shortened: as §1

ACATGA
binding signal (ELK1): 1.01 fold enrichment (6-mer frequency, TF over GST control)
binding signal (SPI1): 1.01 fold enrichment (6-mer frequency, TF over GST control)
binding signal (ELK3): 1.07 fold enrichment (6-mer frequency, TF over GST control)
binding signal (SPIC): 1.02 fold enrichment (6-mer frequency, TF over GST control)
binding signal (ELF4): 1.04 fold enrichment (6-mer frequency, TF over GST control)
binding signal (ELF3): 1.03 fold enrichment (6-mer frequency, TF over GST control)

GTATTG
binding signal (ELK1): 1.01 fold enrichment (6-mer frequency, TF over GST control)
binding signal (GABPA): 1.04 fold enrichment (6-mer frequency, TF over GST control)
binding signal (ELF1): 1.04 fold enrichment (6-mer frequency, TF over GST control)
binding signal (SPIB): 1.1 fold enrichment (6-mer frequency, TF over GST control)
binding signal (ELK3): 1.08 fold enrichment (6-mer frequency, TF over GST control)
binding signal (SPIC): 1.11 fold enrichment (6-mer frequency, TF over GST control)
binding signal (ELK4): 1.05 fold enrichment (6-mer frequency, TF over GST control)
binding signal (ERF): 1 fold enrichment (6-mer frequency, TF over GST control)
binding signal (ETV3L): 1.01 fold enrichment (6-mer frequency, TF over GST control)
binding signal (ETS2): 1 fold enrichment (6-mer frequency, TF over GST control)
binding signal (SPDEF): 1 fold enrichment (6-mer frequency, TF over GST control)

GTGCTG
binding signal (SPIC): 1.05 fold enrichment (6-mer frequency, TF over GST control)

AGCAGA
binding signal (SPIC): 1.04 fold enrichment (6-mer frequency, TF over GST control)
